# According to PubChem BioAssay (NCI):
# The panel holds about 83,000 compounds, 20% with a hit somewhere; the sample as a whole holds those more often.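 Negative percent growth values reflect cell death: -40 means 40% of the cells present at the start died, and -100 means all died.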 Active and inactive are the calls of the source. How the source made its calls: active means growth percent below 10; inactive means the rest.
# System: RPMI-8226 leukemia
# Experiment: NCI-60 one-dose screen, 48 h (100 = growth as untreated, 0 = no growth, -100 = all killed)
# Conditions: 10 µM unless noted
row,Compound,growth
1,CC(C)CCC[C@@H](C)[C@H]1CC[C@H]2[C@@H]3CC=C4C[C@@H](C(C(=O)O)C(=O)O)CC[C@]4(C)[C@H]3CC[C@]12C,-26.9% (active)
2,CCN1CCN(c2cc(C(=O)Nc3nc(-c4cc(OC)c(OC)c(OC)c4)cs3)cc(C(F)(F)F)c2)CC1,56.9% (inactive)
3,N#Cc1nn(-c2cc(=O)[nH]c3ccc(Cl)cc23)c(N)c1C#N,-24.6% (active)
4,CN(C)CCCn1c2c(c3ncccc3c1=O)C(=O)c1ccccc1-2,38.2% (inactive)
5,COc1cc(-c2nc3cc(Cl)c(Cl)cc3[nH]2)ccc1OCC(=O)N=Nc1c(O)[nH]c2ccc([N+](=O)[O-])cc12,101% (inactive)
6,C=CC(=O)NCc1ccc(Nc2nccc(-c3ccc(N4CCCC4)c(C#N)c3)n2)cc1,46.7% (inactive)
7,CSc1nnc(-c2cnn3c2NC(c2ccccc2)C3)n1-c1ccc(C(F)(F)F)cc1 (stereo not drawn),56.9% (inactive)
8,N=C(N)c1ccc(-c2ccc(-c3ccc(Cl)cc3)s2)nc1,-24.6% (active)
9,O=C(OCc1ccc2c(Cl)cc(Cl)c(O)c2n1)n1cncn1,32.9% (inactive)
10,Cn1ccc2c3c(ccc21)CC3=O,106% (inactive)
11,O=C1c2ccc3c4ccc5c6c(ccc(c7ccc(c2c37)C(=O)N1CCC[P+](c1ccccc1)(c1ccccc1)c1ccccc1)c64)C(=O)N(CCC[P+](c1ccccc1)(c1ccccc1)c1ccccc1)C5=O,21.3% (inactive)
12,CCn1c(=S)[nH]c2c(=O)n(C)c(=O)n(C)c21,101% (inactive)
13,N#CC1=C(N)Oc2c(sc3c(F)cccc23)C1c1ccc(F)cc1 (stereo not drawn),18.1% (inactive)
14,C=C(C)[C@@H]1CC[C@]2(C(=O)N3CCN(C)CC3)CC[C@]3(C)[C@H](CC[C@@H]4[C@@]5(C)CC(=C/c6ccncc6)/C(=N/O)C(C)(C)[C@@H]5CC[C@]43C)[C@@H]12,46.7% (inactive)
15,Fc1ccc2[nH]cc(-c3nonc3-c3c[nH]c4ccc(Br)cc34)c2c1,29.9% (inactive)
16,O=C1c2c(c3c4ccc(Br)cc4oc3c3[nH]c4ccccc4c23)C(=O)N1O,3.91% (active)
17,NC(=O)CCC(C(=O)O)N1C(=O)c2ccc(O)cc2C1=O (stereo not drawn),82.1% (inactive)

row,Compound,growth
1,COc1ccc2nc(NC(=O)CSc3nnc4n3S(=O)(=O)c3ccccc3N4C)sc2c1,74.1% (inactive)
2,C=C(C)[C@@H]1CC[C@]2(C(=O)NCC#CCN3CCN(C)CC3)CC[C@]3(C)[C@H](CC[C@@H]4[C@@](C)(CCC#N)[C@H](C(=C)C)CC[C@]43C)[C@@H]12,33.6% (inactive)
3,Cc1nnc(-n2c(O)cc(=O)n(-c3ccccc3)c2=S)nc1/C=C/c1ccc(N(C)C)cc1,16.1% (inactive)
4,C/C(=N\NC(=O)c1ccccc1O)c1cccc(/C(C)=N/NC(=O)c2ccccc2O)n1,41.4% (inactive)
5,O=C1c2cc(Cl)ccc2S(=O)(=O)c2c(NCCCNCCO)nc3ccccc3c21,-22.2% (active)
6,Cc1cc2c(O)c(-c3cc(Cl)ccc3Cl)c3sc(=O)oc3c2cc1C,38.3% (inactive)
7,O=C(Nc1ccc(NC(=O)c2cc(=O)[nH]c3ccccc23)cc1)Nc1cccc(C(F)(F)F)c1,74.4% (inactive)
8,c1ccc(C2=NN[C@H](c3cn(-c4ccccc4)nc3-c3ccccc3)C2)cc1,86.7% (inactive)
9,O=C(CCCCC1CCSS1)Nc1ncnc2n[nH]c(-c3ccc(Oc4ccccc4)cc3)c12 (stereo not drawn),85.4% (inactive)
10,COc1cc(OC)cc(C2=C3CC[C@@H]4[C@H](CC[C@]5(C)C(=O)CC[C@@H]45)C3=CC3C(O)c4cccnc4N4C(=O)COC234)c1 (stereo partly drawn),96.2% (inactive)
11,Cc1cnc(C(=O)NNc2nc3sc4c(c3c(=O)n2C)C(C)CCC4)cn1 (stereo not drawn),9.06% (active)
12,C=C(CNCCc1ccc(O)cc1)[C@@H]1CC[C@]2(CO)CC[C@]3(C)[C@H](CC[C@@H]4[C@@]5(C)CCC(NCCO)C(C)(C)[C@@H]5CC[C@]43C)[C@@H]12 (stereo partly drawn),-45.9% (active)
13,COc1ccc(/C=N/C2=C(C#N)C(c3cccc(Cl)c3)c3c(ccc4ccccc34)O2)cc1 (stereo not drawn),17.4% (inactive)
14,CCc1ccc(Oc2cn[nH]c2-c2ccc(OCCc3ccc(F)cc3)cc2O)cc1,81% (inactive)
15,O=C(/C=C/c1cn(-c2ccccc2)nc1-c1ccc([N+](=O)[O-])cc1)c1ccc(Cl)cc1,38.3% (inactive)
16,CO[C@H]1/C=C(/C)CCC[C@H](C)[C@H](O)[C@@H](C)C(=O)C(C)(C)[C@@H](O)CC(=O)O[C@@H]1/C(C)=C/c1csc(C)n1,14.2% (inactive)
